In general, AC50 refers to the concentration giving half of the maximal activity seen.

Common to all, as to settings: mRNA level, 48 h; actives raise or lower the signal
Read-out in assay [1]: Glutathione S-Transferase (GSTA2), GSTA2 (gene 2939)
Description: LTEA_HepaRG_GSTA2: Life Technologies and Expression Analysis (LTEA) Assay for Glutathione S-Transferase (GSTA2) using HepaRG (AID 2283497). In outline: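 Differentiated human HepaRG cells were exposed in duplicate for 48 h in serum-free induction medium, 8 points from 100 uM top in half-log steps, 0.5% DMSO. GSTA2 mRNA was measured by TaqMan qRT-PCR, normalized to ACTB, GAPDH and POLR2A; bidirectional fit versus DMSO.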

Read-out in assay [2]: Glutamate-cysteine ligase catalytic (GCLC), GCLC (gene 2729)
Description: LTEA_HepaRG_GCLC: Life Technologies and Expression Analysis (LTEA) Assay for Glutamate-cysteine ligase catalytic (GCLC) using HepaRG (AID 2283498). The gist of the method:
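Differentiated HepaRG cells exposed 48 h in serum-free induction medium, eight-point half-log series topping at 100 uM in 0.5% DMSO, duplicates. GCLC mRNA by qRT-PCR normalized to ACTB, GAPDH and POLR2A, fitted bidirectionally versus DMSO.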

Read-out in assay [3]: Glutamate-cysteine ligase regulatory (GCLM), GCLM (gene 2730)
Kind of assay: LTEA_HepaRG_GCLM: Life Technologies and Expression Analysis (LTEA) Assay for Glutamate-cysteine ligase regulatory (GCLM) using HepaRG (AID 2283500). In outline: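 Human liver HepaRG cultures receive test chemicals for 48 hours at up to 100 uM in 0.5% DMSO. GCLM expression is measured by qRT-PCR and analysed for increases or decreases against vehicle.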

Read-out in assay [4]: Glutathione S-transferase M3 (GSTM3), GSTM3 (gene 2947)
Description: LTEA_HepaRG_GSTM3: Life Technologies and Expression Analysis (LTEA) Assay for Glutathione S-transferase M3 (GSTM3) using HepaRG (AID 2283501). In outline:
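Changes in GSTM3 expression, an oxidative-stress marker, were scored by bidirectional curve fitting against 0.5% DMSO vehicle. Human HepaRG cultures received chemicals for 48 h in duplicate, highest concentration 100 uM with half-log dilutions.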

Read-out in assay [5]: Heat shock 70 kDa protein 1 (HSPA1A), gene 3303
Description: LTEA_HepaRG_HSPA1A: Life Technologies and Expression Analysis (LTEA) Assay for Heat shock 70 kDa protein 1 (HSPA1A) using HepaRG (AID 2283502). The gist of the method: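 HSPA1A induction in human HepaRG liver cells is measured after 48 h of chemical treatment (100 uM maximum, 0.5% DMSO vehicle). Expression comes from qRT-PCR normalized to endogenous controls.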

Read-out in assay [6]: Hypoxia-inducible factor 1-alpha (Homo sapiens) (UniProt Q16665)
Kind of assay: LTEA_HepaRG_HIF1A: Life Technologies and Expression Analysis (LTEA) Assay for Hypoxia-inducible factor 1 (HIF1A) Trancription factor using HepaRG (AID 2283503).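 Also: HIF1A transcript by TaqMan qRT-PCR normalized to ACTB GAPDH and POLR2A.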 The gist of the method: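 HepaRG, 48 h exposure, 8-pt half-log series from 100 uM, 0.5% DMSO vehicle, duplicates. Readout: HIF1A transcript by qRT-PCR (Fluidigm array), housekeeping-normalised. Bidirectional curve fit vs DMSO baseline.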

Read-out in assay [7]: 3-Hydroxy-3-Methylglutaryl-CoA Synthase 2 (HMGCS2), HMGCS2 (gene 3158)
Kind of assay: LTEA_HepaRG_HMGCS2: Life Technologies and Expression Analysis (LTEA) Assay for 3-Hydroxy-3-Methylglutaryl-CoA Synthase 2 (HMGCS2) using HepaRG (AID 2283504). In outline: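 Expression of HMGCS2 in human HepaRG liver cells is measured by qRT-PCR 48 h after dosing (highest 100 uM, half-log series, 0.5% DMSO). Values come from bidirectional concentration-response fitting with DMSO as baseline.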

Read-out in assay [8]: HGF (gene 3082)
Kind of assay: LTEA_HepaRG_HGF: Life Technologies and Expression Analysis (LTEA) Assay for Hepatocyte Growth Facto (HGF) using HepaRG (AID 2283505). In outline: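 Gain or loss of HGF mRNA in human HepaRG liver cells after 48 h chemical exposure; eight concentrations up to 100 uM with 0.5% DMSO vehicle, quantified by TaqMan qRT-PCR.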

Read-out in assay [9]: Insulin Like Growth Factor 1 (IGF1), IGF1 (gene 3479)
Description: LTEA_HepaRG_IGF1: Life Technologies and Expression Analysis (LTEA) Assay for Insulin Like Growth Factor 1 (IGF1) using HepaRG (AID 2283506). The gist of the method: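 Using human HepaRG liver cells, IGF1 transcript induction or suppression is measured 48 h after dosing across eight concentrations capped at 100 uM. Values derive from bidirectional concentration-response fitting with DMSO as baseline.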

Read-out in assay [10]: Intercellular Adhesion Molecule 1 (ICAM1), ICAM1 (gene 3383)
Description: LTEA_HepaRG_ICAM1: Life Technologies and Expression Analysis (LTEA) Assay for Intercellular Adhesion Molecule 1 (ICAM1) using HepaRG (AID 2283507). In outline: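 Gain or loss of transcript in HepaRG hepatic cells is quantified by qRT-PCR after 48 h chemical exposure (up to 100 uM, half-log steps), with DMSO as baseline.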

Read-out in assay [11]: Insulin-like growth factor-binding protein 1 (IGFBP1), IGFBP1 (gene 3484)
Description: LTEA_HepaRG_IGFBP1: Life Technologies and Expression Analysis (LTEA) Assay for Insulin-like growth factor-binding protein 1 (IGFBP1) using HepaRG (AID 2283508). The gist of the method:
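mRNA induction or loss was quantified by qRT-PCR after 48 h chemical exposure of human HepaRG cells, with 0.5% DMSO as vehicle and baseline. Concentration-response over eight points up to 100 uM.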

Read-out in assay [12]: Interleukin 6 (IL6), IL6 (gene 3569)
Kind of assay: LTEA_HepaRG_IL6: Life Technologies and Expression Analysis (LTEA) Assay for Interleukin 6 (IL6) using HepaRG (AID 2283509). The gist of the method: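 HepaRG cells exposed in duplicate for 48 h to eight half-log concentrations, top 100 uM, in 0.5% DMSO serum-free induction medium. mRNA measured by qRT-PCR, normalized to ACTB, GAPDH and POLR2A. Bidirectional fit versus DMSO.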

Read-out in assay [13]: Interleukin 6 Receptor (IL6R), IL6R (gene 3570)
Kind of assay: LTEA_HepaRG_IL6R: Life Technologies and Expression Analysis (LTEA) Assay for Interleukin 6 Receptor (IL6R) using HepaRG (AID 2283510).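 As to AC50: TaqMan qRT-PCR signal normalized to ACTB GAPDH and POLR2A housekeeping genes.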 The gist of the method:
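Concentration-response in human liver HepaRG cells: eight concentrations from 100 uM downward by half-logs, 48 h exposure, 0.5% DMSO vehicle. IL6R mRNA change measured by qRT-PCR and fitted in both directions relative to vehicle.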

Read-out in assay [14]: Potassium channel subfamily K member 1 (KCNK1), KCNK1 (gene 3775)
Kind of assay: LTEA_HepaRG_KCNK1: Life Technologies and Expression Analysis (LTEA) Assay for Potassium channel subfamily K member 1 (KCNK1) using HepaRG (AID 2283511). In outline: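 Differentiated HepaRG cells, 48 h exposure in serum-free induction medium with 0.5% DMSO; 8 concentrations, half-log from 100 uM, duplicate. KCNK1 mRNA by qRT-PCR, normalized to ACTB, GAPDH, POLR2A; bidirectional fit vs DMSO.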

Read-out in assay [15]: Keratin 19 (KRT19), KRT19 (gene 3880)
Description: LTEA_HepaRG_KRT19: Life Technologies and Expression Analysis (LTEA) Assay for Keratin 19 (KRT19) using HepaRG (AID 2283512). The gist of the method:
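Gene-expression endpoint in the human liver line HepaRG after 48 h exposure to up to 100 uM test chemical with 0.5% DMSO vehicle; KRT19 mRNA by qRT-PCR, analyzed bidirectionally versus DMSO.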

Read-out in assay [16]: JUN Transcription Factor, JUN (gene 3725)
Kind of assay: LTEA_HepaRG_JUN: Life Technologies and Expression Analysis (LTEA) Assay for JUN Transcription Factor using HepaRG (AID 2283513). In outline:
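Human HepaRG liver cells receive test chemicals in 0.5% DMSO for 48 h across an eight-point range topping at 100 uM. Expression changes in JUN are scored in both directions against the DMSO vehicle.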

Read-out in assay [17]: Lipase C (LIPC), LIPC (gene 3990)
Description: LTEA_HepaRG_LIPC: Life Technologies and Expression Analysis (LTEA) Assay for Lipase C (LIPC) using HepaRG (AID 2283514). The gist of the method:
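HepaRG cells, 48 h after plating, treated in duplicate for 48 h in serum-free induction medium over 8 half-log concentrations from 100 uM, 0.5% DMSO. LIPC mRNA by TaqMan qRT-PCR normalized to ACTB/GAPDH/POLR2A; bidirectional fit versus DMSO.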

Read-out in assay [18]: Lipoprotein lipase (LPL), LPL (gene 4023)
Description: LTEA_HepaRG_LPL: Life Technologies and Expression Analysis (LTEA) Assay for Lipoprotein lipase (LPL) using HepaRG (AID 2283515). In outline:
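Differentiated HepaRG cells, plated 48 h, then exposed 48 h in serum-free induction medium to 8 concentrations (top 100 uM, half-log steps) in 0.5% DMSO, duplicate. LPL mRNA measured by qRT-PCR, normalized to ACTB, GAPDH and POLR2A.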

Read-out in assay [19]: MicroRNA 122 (MIR122), gene 406906
Description: LTEA_HepaRG_MIR122: Life Technologies and Expression Analysis (LTEA) Assay for MicroRNA 122 (MIR122) using HepaRG (AID 2283516). Also: the transcript read is the microRNA miR-122. The gist of the method:
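HepaRG, 48 h exposure, 8-pt half-log from 100 uM, 0.5% DMSO; TaqMan qRT-PCR; bidirectional fit vs DMSO.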

Molecules are shown by their SMILES. Active and inactive are the calls of the source. The calls were made as follows: active = hit-call score of the fitted dose curve at least 0.9, where 1 is the maximum; inactive = score below 0.9.

Sequence of Hypoxia-inducible factor 1-alpha (Homo sapiens) (Q16665 whole entry, looked up): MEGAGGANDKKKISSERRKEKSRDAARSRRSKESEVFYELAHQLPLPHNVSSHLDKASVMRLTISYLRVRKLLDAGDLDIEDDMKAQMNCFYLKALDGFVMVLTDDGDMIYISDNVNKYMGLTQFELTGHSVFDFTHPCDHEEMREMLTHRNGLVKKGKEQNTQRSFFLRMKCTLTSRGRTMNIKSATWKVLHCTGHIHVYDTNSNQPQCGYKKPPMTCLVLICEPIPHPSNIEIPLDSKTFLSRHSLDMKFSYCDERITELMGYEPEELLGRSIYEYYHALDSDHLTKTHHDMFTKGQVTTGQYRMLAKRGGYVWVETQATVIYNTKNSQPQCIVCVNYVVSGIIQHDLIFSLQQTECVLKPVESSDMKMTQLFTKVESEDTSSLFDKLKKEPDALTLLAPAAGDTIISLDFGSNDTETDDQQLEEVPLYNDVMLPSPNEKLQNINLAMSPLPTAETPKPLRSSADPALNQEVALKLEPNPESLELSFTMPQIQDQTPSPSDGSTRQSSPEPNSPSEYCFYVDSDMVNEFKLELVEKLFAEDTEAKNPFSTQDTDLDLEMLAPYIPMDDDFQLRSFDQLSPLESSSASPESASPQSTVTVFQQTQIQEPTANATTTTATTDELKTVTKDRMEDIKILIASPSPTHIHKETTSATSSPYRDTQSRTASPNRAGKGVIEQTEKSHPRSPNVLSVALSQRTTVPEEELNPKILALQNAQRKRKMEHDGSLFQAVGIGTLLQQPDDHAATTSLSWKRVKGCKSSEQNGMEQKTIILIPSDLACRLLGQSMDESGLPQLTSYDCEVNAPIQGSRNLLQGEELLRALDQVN

Consider `Nc1ccccc1N`, for which the concentration at half-maximal activity (AC50) in assay [1] is 74.9 µM (active); in [2], 86.4 µM (active); in [5], 50 µM (active); in assay [7] it was 74 µM (active); in [9] it was 66.8 µM (active); in [11], 13.4 µM (active). Moreover, the AC50 in assay [13] was 72.3 µM (active); in assay [15], 3.62 µM (active); in [17], 62.7 µM (active); in assay [18], 50 µM (active); in [19], 71.4 µM (active). Besides, the compound was classed as inactive in assay [3], in assay [4], in assay [6], in assay [8], in [10] and in [12]. The outcome in assay [14] and in assay [16] was inactive.

As for `COc1cc(-c2nc(NC(=O)c3cc4cc(C)cc(C)c4n3CC(=O)O)sc2CCC2CCCCC2)c(OC)cc1Cl`, the AC50 in assay [1] is 7.06 µM (active); in assay [2], 14 µM (active); in assay [3], 19.4 µM (active); in [4] it was 3.86 µM (active); in assay [5], 11.1 µM (active); in assay [6], 11 µM (active). Further, the AC50 in assay [7] is 6.61 µM (active); in assay [8] it was 6.32 µM (active); in assay [9], 6.45 µM (active); in assay [11], 3.83 µM (active); in assay [12], 4.98 µM (active); in [13], 26.5 µM (active). The AC50 in assay [15] was 11.4 µM (active); in assay [16], 10.7 µM (active); in assay [17], 6.41 µM (active); in [18] it was 10.5 µM (active). In addition, the call in [14] was inactive.

Turning to `Oc1ccc2ccccc2c1N=Nc1ccccc1`, the half-maximal activity concentration (AC50) in assay [1] was 3.38 µM (active); in assay [2] it was 5.52 µM (active); in assay [3] it was 24.6 µM (active); in [7] it was 14.8 µM (active); in assay [9], 50 µM (active); in assay [11], 5.48 µM (active). Further, the concentration at half-maximal activity (AC50) in assay [13] was 15.7 µM (active); in assay [15] it was 3.66 µM (active); in assay [17], 11.8 µM (active); in assay [18], 1.7 µM (active); in [19], 9.92 µM (active). The outcome in assay [4], in assay [5], in assay [6], in [8], in assay [10] and in assay [12] was inactive. The result in [14] and in [16] was inactive.

As for `Cc1ccc(N(C)C)cc1`, the call in assay [1], in assay [2], in assay [3], in assay [4], in [5] and in assay [6] was inactive. For the same compound, the outcome in assay [7], in assay [8], in assay [9], in assay [10], in assay [11] and in assay [12] was inactive. For the same compound, the result in [13], in assay [14], in [15], in assay [16], in assay [17] and in assay [18] was inactive.
